Records with an inconclusive call do not appear. Active and inactive are the calls of the source. The call rests on the fitted dose curve; in most records, active means well fitted inhibition curve with a large enough effect; inconclusive means small, poorly fitted or top-dose-only effect; inactive means no such curve, though single readings can be large or run the other way.
Experiment: Primary qHTS for small molecule stabilizers of the endoplasmic reticulum resident proteome: Secreted ER Calcium Modulated Protein (SERCaMP) assay (AID 1508630)
Conditions: SH-SY5Y GLuc-SERCaMP (Gaussia luciferase released on ER calcium loss) secretion, thapsigargin, luminescence; series mostly up to 38.4 µM; activity change, negative = inhibition: at the top concentration
Outline: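 The SH-SY5Y reporter protocol was run at 3 concentrations up to 38.3 uM (primary) or 11 concentrations (follow-up): 16 h compound, 100 nM thapsigargin for 4 h, then extracellular luciferase luminescence.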
On the % scale 0 is the no-effect control and ±100 the full control effect.

| Structure (SMILES) | activity change, negative = inhibition | Potency |
| --- | --- | --- |
| COc1cc(C=CC(=O)O)ccc1O | -26.9% (inactive) |  |
| CC(C)CN(C[C@@H](O)[C@H](Cc1ccccc1)NC(=O)O[C@H]1CO[C@H]2OCC[C@H]21)S(=O)(=O)c1ccc(N)cc1 | 108% (inactive) |  |
| CC[C@H](NC(=O)[C@H](C)NC)C(=O)N1C[C@@H](O)C[C@H]1Cc1c(-c2[nH]c3cc(F)ccc3c2C[C@H]2C[C@H](O)CN2C(=O)[C@H](CC)NC(=O)[C@H](C)NC)[nH]c2cc(F)ccc12 | 110% (inactive) |  |
| COc1ccc2ccc(=O)oc2c1CC=C(C)C | 184% (inactive) |  |
| CCC(=O)OCC(=O)[C@@]1(OC(=O)CC)[C@@H](C)C[C@@H]2[C@H]3CCC4=CC(=O)C=C[C@]4(C)[C@@]3(F)[C@@H](O)C[C@@]21C | 38% (inactive) |  |
| Cc1[nH]c(C=C2C(=O)Nc3ccc(S(=O)(=O)N(C)c4cccc(Cl)c4)cc32)c(C)c1C(=O)N1CCN(C)CC1 | 3.08% (inactive) |  |
| CC[C@]1(O)C[C@H]2CN(CCC3=c4ccccc4=N[C]3[C@@](C(=O)OC)(c3cc4c(cc3OC)N(C)[C@H]3[C@@](O)(C(N)=O)[C@H](O)[C@]5(CC)C=CCN6CC[C@]43[C@@H]65)C2)C1 | 0% (inactive) |  |
| C[C@@H](O)[C@H]1C(=O)N2C(C(=O)OCOC(=O)C(C)(C)C)=C(SC3CN(C4=NCCS4)C3)[C@H](C)[C@H]12 | -10.6% (inactive) |  |
| Cn1cc(-c2ccc3nnc(Sc4ccc5ncccc5c4)n3n2)cn1 | 11.9% (inactive) |  |
| CCOC(=O)[C@H]1O[C@H]1C(=O)N[C@@H](CC(C)C)C(=O)NCCC(C)C | 63.7% (inactive) |  |
| CC1(C)[C@H]2CC[C@]3(C)[C@@H](C(=O)C=C4[C@@H]5C[C@@](C)(C(=O)O)CC[C@]5(C)CC[C@]43C)[C@@]2(C)CC[C@@H]1O | 23.2% (inactive) |  |
| CCNC(=O)[C@H]1O[C@@H](n2cnc3c(N)nc(NCCc4ccc(CCC(=O)O)cc4)nc32)[C@H](O)[C@H]1O | 3% (inactive) |  |
| CN(C)CCOc1ccc(-c2nc(-c3ccc4c(c3)CCC4=NO)c(-c3ccncc3)[nH]2)cc1 | 145% (inactive) |  |
| C[C@H]1O[C@@H](n2cc(F)c(=O)[nH]c2=O)[C@H](O)[C@H]1O | 38.4% (inactive) |  |
| O=C(c1ccc(C=Cc2n[nH]c3ccccc23)cc1)N1CCNCC1 | 50.2% (inactive) |  |
| CON(C)C(=O)N1N=C(c2cc(F)ccc2F)S[C@]1(CCCN)c1ccccc1 | 8.27% (inactive) |  |
| CCCCN(CCCC)CC(O)c1cc(Cl)cc2c1-c1ccc(Cl)cc1C2=Cc1ccc(Cl)cc1 (stereo not drawn) | -21.3% (inactive) |  |

| Structure (SMILES) | activity change, negative = inhibition | Potency |
| --- | --- | --- |
| C#C[C@]1(O)CC[C@H]2[C@H]3CCc4cc(OC)ccc4[C@H]3CC[C@@]21C | 56.1% (inactive) |  |
| COc1cc([C@H]2Oc3cc([C@H]4Oc5cc(O)cc(O)c5C(=O)[C@H]4O)ccc3O[C@H]2CO)ccc1O | 101% (inactive) |  |
| CC(C)c1onc(-c2c(Cl)cccc2Cl)c1COc1ccc(C=Cc2cccc(C(=O)O)c2)c(Cl)c1 | -16.5% (inactive) |  |
| NC(N)=Nc1nc(CSCCC(N)=NS(N)(=O)=O)cs1 | 216% (inactive) |  |
| C=C1c2cccc(O)c2C(O)=C2C(=O)[C@@]3(O)C(O)=C(C(N)=O)C(=O)[C@@H](N(C)C)[C@@H]3[C@@H](O)[C@H]12 | 6.95% (inactive) |  |
| O=c1[nH]c(=O)n([C@H]2C[C@@H](O)[C@@H](CO)O2)cc1C(F)(F)F | 21.7% (inactive) |  |
| Cn1c(=O)c(Oc2ccc(F)cc2F)cc2cnc(NC3CCOCC3)nc21 | 0% (inactive) |  |
| COc1c(C)c2c(c(O)c1CC=C(C)CCC(=O)O)C(=O)OC2 | 18.1% (inactive) |  |
| C[C@@H](O[C@H]1OCCN(Cc2n[nH]c(=O)[nH]2)[C@@H]1c1ccc(F)cc1)c1cc(C(F)(F)F)cc(C(F)(F)F)c1 | 56.8% (inactive) |  |
| CC(C)N(CCCNC(=O)Nc1ccc(C(C)(C)C)cc1)C[C@H]1O[C@@H](n2cc(Br)c3c(N)ncnc32)[C@H](O)[C@H]1O | 338% (inactive) |  |
| O=c1[nH]c(=O)n([C@H]2C[C@@H](O)[C@@H](CO)O2)cc1I | 0% (inactive) |  |
| Cc1ccc(NC(=O)c2cccc(N(C)C)c2)cc1NC(=O)c1ccc(O)cc1 |  | inactive |
| O=C(O)C1=NC(C(=O)O)CC(C=CN2c3cc(O)c(OC4OC(CO)C(O)C(O)C4O)cc3CC2C(=O)O)=C1 (stereo not drawn) | 7.37% (inactive) |  |
| CCC=CC[C@H]1C(=O)CC[C@@H]1CC(=O)OC | 0% (inactive) |  |
| CN(CC=CC#CC(C)(C)C)Cc1cccc2ccccc12 | -8.65% (inactive) |  |
| CO[C@H]1/C=C\O[C@@]2(C)Oc3c(C)c(O)c4c(O)c(c(C=NN5CCN(C6CCCC6)CC5)c(O)c4c3C2=O)NC(=O)C(C)=CC=C[C@H](C)[C@H](O)[C@@H](C)[C@@H](O)[C@@H](C)[C@H](OC(C)=O)[C@H]1C | 132% (inactive) |  |

— PubChem BioAssay (NCATS)
